Source: PubChem
MITF inh: human MITF inhibition, primary screen | 650,000 compounds, 0.91% hits | AlphaScreen MITF homodimerization, bead proximity signal | inhibition, % at 2.6 µM | AID 1259374 | O75030; in the data active means inhibition above about 50%
Target sequence (O75030 whole entry, looked up): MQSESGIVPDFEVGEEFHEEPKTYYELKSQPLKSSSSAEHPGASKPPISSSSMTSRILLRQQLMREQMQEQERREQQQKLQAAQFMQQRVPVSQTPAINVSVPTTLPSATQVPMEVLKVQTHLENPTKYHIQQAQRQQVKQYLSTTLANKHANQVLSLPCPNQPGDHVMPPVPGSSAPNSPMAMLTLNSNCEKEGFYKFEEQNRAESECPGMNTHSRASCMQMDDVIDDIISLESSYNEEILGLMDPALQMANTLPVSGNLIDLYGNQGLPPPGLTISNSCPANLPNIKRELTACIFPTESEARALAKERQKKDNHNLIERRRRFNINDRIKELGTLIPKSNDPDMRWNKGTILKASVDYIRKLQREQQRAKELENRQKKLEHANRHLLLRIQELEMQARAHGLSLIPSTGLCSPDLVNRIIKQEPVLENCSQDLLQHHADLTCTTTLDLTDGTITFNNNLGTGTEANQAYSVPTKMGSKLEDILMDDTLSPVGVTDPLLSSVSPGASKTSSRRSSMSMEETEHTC
FBW7 activator: activators of human E3 ligase FBW7; Q969H0; AlphaScreen FBW7–phospho-cyclin E peptide binding, activator screen; normalized activity (activation), % at 26.1 µM; 650,000 compounds, 0.13% hits; in the data active means normalized activity above about 1.9%;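 further: purified mutant Fbw7 with reduced substrate affinity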
TEAD-YAP block: TEAD-YAP interaction inhibition | HEK-TIYL cells, TEAD-Gal4/YAP UAS-luciferase luminescence | 640,000 compounds, 1.4% hits | inhibition, % at 9.12 µM; in the data active means inhibition above about 32%
GPR151 activ: human GPR151 activation; Q8TDV0; PathHunter beta-arrestin GPR151 cells, luminescence; activation, % at 11.2 µM; 650,000 compounds, 1% hits; in the data active means activation above about 4.9%
Numbers stand for hits; ! = a repeat was not active. The list is not random: actives were taken first. Their share in the collection is about 3.5%.

Screening COc1ccc(/C=C2/SC(=N)N(c3cc(C)ccc3C)C2=O)cc1 returned MITF inh inactive, FBW7 activator inactive, TEAD-YAP block 38 and GPR151 activ inactive.
Screening CCN1/C(=C/c2ccc3cc(C)ccc3[n+]2C)C=Cc2cc(C)ccc21 returned MITF inh inactive, FBW7 activator inactive, TEAD-YAP block 83 and GPR151 activ inactive.
O=C(NNC(=O)c1ccc(Cl)cc1Cl)c1ccccc1 was read as MITF inh inactive, FBW7 activator inactive, TEAD-YAP block inactive and GPR151 activ inactive.
`CCCCN1C(=O)c2cccc3c(NC(=O)c4ccc(C#N)cc4)ccc1c23` gave MITF inh inactive, FBW7 activator inactive, TEAD-YAP block 48.3 and GPR151 activ inactive.
Screening O=c1cc(-c2ccccc2)oc2cc(O)ccc12 returned MITF inh inactive, FBW7 activator inactive, TEAD-YAP block 51.1! and GPR151 activ inactive.
`CCCN(CCC)S(=O)(=O)c1ccc(C(=O)Nc2nc(-c3ccc(I)cc3)cs2)cc1` gave MITF inh inactive, FBW7 activator inactive, TEAD-YAP block inactive and GPR151 activ inactive.
For O=S(=O)(Nc1ccc(Cc2ccncc2)cc1)c1ccc(Cl)cc1 the results were MITF inh inactive, FBW7 activator inactive, TEAD-YAP block 38 and GPR151 activ inactive.
`CC1(C)CC(=O)C(C=NCC(O)CO)=C(O)C1` (stereo unspecified) gave MITF inh inactive, FBW7 activator inactive, TEAD-YAP block inactive and GPR151 activ inactive.
Screening CN1CCN(c2ccc([N+](=O)[O-])cc2C(=O)c2ccc(Cl)cc2)CC1 returned MITF inh inactive, FBW7 activator inactive, TEAD-YAP block 41 and GPR151 activ inactive.
Cc1ccc2c(c1)N(C)/C(=C/c1cccc[n+]1C)S2 was read as MITF inh inactive, FBW7 activator inactive, TEAD-YAP block 55 and GPR151 activ inactive.
For O=C(CSc1nc2[nH]ncc2c(=O)n1-c1ccccc1)Nc1ccc(Br)cc1 the results were MITF inh inactive, FBW7 activator inactive, TEAD-YAP block inactive and GPR151 activ inactive.
For Fc1ccc(-n2cc(-c3ccccc3)c3c(NCc4ccccn4)ncnc32)cc1 the results were MITF inh inactive, FBW7 activator inactive, TEAD-YAP block inactive and GPR151 activ inactive.
Screening Nc1c(-c2ccccc2)cnc2c(-c3ccccc3)cnn12 returned MITF inh inactive, FBW7 activator inactive, TEAD-YAP block 41 and GPR151 activ inactive.
Screening COc1ccc(-c2nc(SCC(=O)Nc3ccc4ccccc4c3)n[nH]2)cc1 returned MITF inh inactive, FBW7 activator inactive, TEAD-YAP block inactive and GPR151 activ inactive.
For C(=N\Nc1nc2ccccc2[nH]1)/c1ccccn1 the results were MITF inh inactive, FBW7 activator inactive, TEAD-YAP block 95 and GPR151 activ inactive.
For C=C(C)CN1C(=O)NC(CC)(C2CCN(CC3=CC[C@H]4C[C@@H]3C4(C)C)CC2)C1=O (stereo partly specified) the results were MITF inh inactive, FBW7 activator inactive, TEAD-YAP block 43 and GPR151 activ inactive.
For CCC(C)Nc1c(-c2ccc(C)c(C)c2)c(=O)c1=O (stereo unspecified) the results were MITF inh inactive, FBW7 activator inactive, TEAD-YAP block 52.2 and GPR151 activ inactive.
`O=C(c1cnn(-c2ccccc2)n1)N1CCN(c2cc(N3CCCCC3)ncn2)CC1` gave MITF inh inactive, FBW7 activator inactive, TEAD-YAP block inactive and GPR151 activ inactive.
Screening CC(=O)NC(c1ccco1)c1ccc2cccnc2c1O (stereo unspecified) returned MITF inh 77.3, FBW7 activator inactive, TEAD-YAP block 44.3 and GPR151 activ inactive.
For CN(C)c1ccc(/C=C2\C(=O)N(c3nc(-c4ccc(Cl)cc4)cs3)N=C2c2ccccc2)cc1 the results were MITF inh inactive, FBW7 activator inactive, TEAD-YAP block inactive and GPR151 activ inactive.
Screening O=C(c1ccccc1)N1N=C(c2ccccc2)CC1(O)C(F)(F)C(F)(F)F (stereo unspecified) returned MITF inh inactive, FBW7 activator inactive, TEAD-YAP block inactive and GPR151 activ inactive.
C=CCn1c(C)cc(C(=O)CSc2nc3ccccc3[nH]2)c1C was read as MITF inh inactive, FBW7 activator inactive, TEAD-YAP block 53 and GPR151 activ inactive.
CSc1nc(N)c2c(n1)NC1=C(C(=O)CC(C)(C)C1)C2c1cccs1 (stereo unspecified) was read as MITF inh inactive, FBW7 activator inactive, TEAD-YAP block 49 and GPR151 activ inactive.
C/C(=N\NC(=O)c1[nH]nc2c1CCc1ccccc1-2)c1ccco1 was read as MITF inh inactive, FBW7 activator inactive, TEAD-YAP block inactive and GPR151 activ inactive.
For Cc1c(C(=O)Nc2c(F)cccc2F)sc2ncnc(N3CCN(c4ccccc4)CC3)c12 the results were MITF inh inactive, FBW7 activator inactive, TEAD-YAP block inactive and GPR151 activ inactive.
Screening COc1ccc(CCN2CCC(c3nc(-c4ccsc4)no3)CC2)cc1OC returned MITF inh inactive, FBW7 activator inactive, TEAD-YAP block inactive and GPR151 activ inactive.
For CN(C)CCNc1nc(C2COc3ccccc3O2)nc2ccc(-c3ccncc3)cc12 (stereo unspecified) the results were MITF inh inactive, FBW7 activator inactive, TEAD-YAP block inactive and GPR151 activ inactive.
O=C(O)c1ccccc1C(=O)Nc1nc(-c2ccc(Br)cc2)cs1 was read as MITF inh inactive, FBW7 activator 2.1, TEAD-YAP block inactive and GPR151 activ inactive.
Screening COc1cccc2sc(Nc3nnc(-c4ccccc4Cl)o3)nc12 returned MITF inh inactive, FBW7 activator inactive, TEAD-YAP block 46 and GPR151 activ inactive.
For COc1ccc(CCNC(=O)c2ccc3nc(Nc4ccc5ncccc5c4)sc3c2)cc1 the results were MITF inh inactive, FBW7 activator inactive, TEAD-YAP block 32 and GPR151 activ inactive.
For COc1cc(/C=C2/C(=O)N(c3cccc(C(=O)O)c3)N=C2C)cc2sc(=O)oc12 the results were MITF inh 61, FBW7 activator inactive, TEAD-YAP block inactive and GPR151 activ inactive.
O=C(Nc1cccc(Cl)c1N1CCN(Cc2ccccc2)CC1)c1ccc(Br)o1 was read as MITF inh inactive, FBW7 activator inactive, TEAD-YAP block inactive and GPR151 activ inactive.
For CC(C)(C)c1ccc(NC(=O)c2scc3c2CCCC3)cc1 the results were MITF inh inactive, FBW7 activator inactive, TEAD-YAP block 33 and GPR151 activ inactive.
Screening O=C(Cc1cn(-c2ccc(Nc3ccc(N4CCOCC4)cc3)nn2)c2ccccc12)NCc1ccccc1 returned MITF inh inactive, FBW7 activator inactive, TEAD-YAP block 47.7 and GPR151 activ inactive.
COc1ccc(Nc2nnc(SCC(=O)c3ccc(Cl)s3)s2)cc1 was read as MITF inh inactive, FBW7 activator inactive, TEAD-YAP block inactive and GPR151 activ inactive.
COc1ccc(N2CCN(C(=O)CCN3C(=O)c4ccccc4C3=O)CC2)cc1 was read as MITF inh inactive, FBW7 activator inactive, TEAD-YAP block inactive and GPR151 activ inactive.
`Nc1ccc2oc(-c3ccc(F)cc3Cl)nc2c1` gave MITF inh inactive, FBW7 activator inactive, TEAD-YAP block 37 and GPR151 activ inactive.
`CCNC(=O)c1cc(Cl)c(OCc2ccccc2)c(OC)c1` gave MITF inh inactive, FBW7 activator inactive, TEAD-YAP block inactive and GPR151 activ inactive.
`c1ccc(-c2cn3c4c(sc3n2)CCCC4)cc1` gave MITF inh inactive, FBW7 activator inactive, TEAD-YAP block 85 and GPR151 activ inactive.
